# This is a sample that favours compounds with a hit; in the whole collection about 9.2% have one here.
# ALDH1A1 inh: inhibitors of human aldehyde dehydrogenase 1A1; P00352; Purified ALDH1A1, NADH fluorescence, propionaldehyde substrate; Potency, µM (series often up to 75.3 µM), inactives show at the highest dose activity, negative = inhibition, hits mostly inhibitors; 220,000 compounds, 7.3% hits; AID 1030;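 also: plate controls were no enzyme wells and a reference inhibitor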
# Lamin A splicing: LMNA splicing modulation; 200,000 compounds, 0.01% hits; HeLa LMNA splicing GFP/RFP minigene ratio, 48 h; Potency, µM (series often up to 46.1 µM), inactives show top-dose ratio change, negative = inhibition, hits mostly inhibitors; active = well fitted inhibition curve with a large enough effect in the signal ratio, with a control signal flat, not every such curve was filed as active; inconclusive = small, poorly fitted or top-dose-only effect, or effect the other way, or a change in a side signal; the % refers to the signal ratio; also: % is scaled to controls: 0 for no effect and ±100 for the full control effect
#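 Read-out is the ratio of GFP to DsRed2 object intensity, acquired by 488 nm laser-scanning cytometry on HeLa lamin A-EGFP minigene reporter cells. Compound incubation 48 hrs at 37 °C in Opti-MEM with 2% FBS; DMSO 0.5% final.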
# HTT cytoprotect: Huntington cell model cytoprotection by ATP luminescence. PC12 HTT-Q103 induced, cytoprotection, ATP luminescence, 40 h. Potency, µM (doses to about 56.4 µM), without a hit: cytoprotection (ATP increase), usual class: activators. 230,000 compounds, 0.14% hits. AID 1471; active = well fitted curve in the direction sought with a large enough effect; inconclusive = small, poorly fitted or top-dose-only effect, or another doubt; inactive = no such curve, though single readings can be large; an effect the other way counts as inactive or inconclusive; also: % of control where 0% means no effect; nearly all actives have a fitted effect of over 45% in size
#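 Compounds added alongside 100 nM tebufenozide, which induces toxic Q103 huntingtin exon 1-GFP in stable PC12 cells; surviving cells quantified by luminescent ATP measurement. Medium: phenol red-free DMEM, 5% equine and 5% calf serum.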
# HttQ103 aggreg: inhibitors of mutant huntingtin aggregate formation in PC12 cells | 220,000 compounds, 1.1% hits | AID 1688 | PC12 HttQ103-GFP aggregates, Acumen cytometry, 40 h | Potency, µM (titrated, usually from 46.1 µM), without a hit: at the top dose activity change, negative = inhibition, most hits filed as inhibitors; active = well fitted curve in the direction sought with a large enough effect; inconclusive = small, poorly fitted or top-dose-only effect, or another doubt; inactive = no such curve, though single readings can be large; an effect the other way counts as inactive or inconclusive; also: % is scaled to controls: 0 for no effect and ±100 for the full control effect; nearly all actives have a fitted effect of over 60% in size
#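 Steps: seed 1500 PC12 HTTQ103-GFP cells/well; add tebufenozide, 100 nM final; add compound titration; add ATPLite reagent; quantify GFP aggregates by laser scanning cytometry.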
# JMJD2E inh: blocks human JMJD2E demethylase activity | B2RXH2 | JMJD2E catalytic domain, FDH-coupled NADH fluorescence (FDH is formaldehyde dehydrogenase) | Potency, µM (highest dose often 57.1 µM), for inactives: at the highest dose activity change, negative = inhibition, actives largely listed as inhibitors | 230,000 compounds, 1.6% hits | AID 2147;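 also: 0% = wells with enzyme and -100% = buffer wells without enzyme; nearly all actives have a fitted effect of over 50% in size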
# Target sequence (B2RXH2 1-337 limits assumed): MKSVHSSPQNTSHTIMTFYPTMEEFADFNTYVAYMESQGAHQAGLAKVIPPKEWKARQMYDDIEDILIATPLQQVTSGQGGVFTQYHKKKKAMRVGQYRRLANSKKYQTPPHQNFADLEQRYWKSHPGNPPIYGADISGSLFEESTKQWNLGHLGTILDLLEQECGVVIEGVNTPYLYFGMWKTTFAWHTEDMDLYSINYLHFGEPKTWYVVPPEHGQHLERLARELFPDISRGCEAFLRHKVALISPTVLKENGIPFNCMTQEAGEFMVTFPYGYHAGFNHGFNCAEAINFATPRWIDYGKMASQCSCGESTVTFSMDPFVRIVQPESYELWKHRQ
# HPGD block: HPGD (human) dehydrogenase inhibition | P15428 | purified HPGD, NADH fluorescence kinetic, PGE2 substrate | Potency, µM, inactives show at the top dose activity change, negative = inhibition, hits mostly inhibitors | 150,000 compounds, 4.3% hits | AID 894; also: % is scaled to controls: 0 for no effect and ±100 for the full control effect
#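 NADH formation kinetics: reaction with 30 uM PGE2 and 1 mM NAD+ (final), 20 nM enzyme, Tris-HCl pH 8 with Tween 20, after 15 min compound preincubation at room temperature. Fluorescence change, last versus first of five reads.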
# * = called active by the depositor; ? = inconclusive; . = not tested or not shown; ! = not confirmed by another sample; [ ] = another dose, or the depositor's remark. Unless noted, calls follow the shape of the dose curve; as a rule, active = well fitted inhibition curve with a large enough effect (not every such curve was filed as active); inconclusive = small, poorly fitted or top-dose-only effect, or another doubt; inactive = no such curve, though single readings can be large or run the other way. Potency is read from the fitted curve at half-maximal effect.
SMILES,ALDH1A1 inh,Lamin A splicing,HTT cytoprotect,HttQ103 aggreg,JMJD2E inh,HPGD block
O=C1C2C3C=CC(C4CC34)C2C(=O)N1Cc1ccco1 (centres undefined),22µM*,8%,5%[10 µM],12%,-4%,-1%
CCOC(=O)c1c(C)[nH]c(C)c1C(=O)CSc1nc2ccccc2c(=O)n1-c1ccccc1C,20µM*,-7%,2%[10 µM],-31%,-4%,-8%
CCCOC(=O)c1ccc(O)cc1,10µM*!,?,-39%,-9%,.,-5%
CC(C)(C)SCCNC(=O)c1ccc(Cl)c([N+](=O)[O-])c1,?,-5%,-8%[10 µM],0%,4%,28µM*
O=C(c1ccc(COc2ccc(Cl)cc2)cc1)N1CCCCC1,28µM*,5%[46 µM],-4%,5%[9.22 µM],-11%,.
Cc1cccc2c1NC(=O)C21N2CCCC2C(C(=O)c2ccc3ccccc3c2)C12C(=O)Nc1ccccc12 (centres undefined),.,.,-18%[10 µM],-11%[9.22 µM],-16%,.
O=c1c2c3c(sc2nnn1Cc1ccc(F)cc1)CCCC3,.,-19%[46 µM],.,.,.,.
O=C(NCc1cccs1)O[C@H]1C[C@H]2CC[C@@H]1C2,4%[13.5 µM],.,-12%[10 µM],.,.,-4%
COCCNC(=O)CSc1nc2cc(OC)c(OC)cc2c(=O)n1Cc1ccco1,2.2µM*,0%,-14%,-4%,-1%,-14%
CCC1(CC)NC(=O)N(CC(=O)OCn2nnc3ccccc3c2=O)C1=O,13µM*,4%,-17%[10 µM],2%,6%,-22%
O=C(C1=C[C@@H](c2ccccc2)C[C@@H](OCc2ccc(CO)cc2)O1)N1CCCCCCC1,25µM*,.,32%[10 µM],16%[9.22 µM],-17%,.
Nc1ccccc1SC1CC(=O)N(c2ccc3c(c2)OCO3)C1=O (centres undefined),.,.,-7%[10 µM],7%[9.22 µM],2%,.
COc1ccc2[nH]c3c(N4CCN(Cc5ccc6c(c5)OCO6)CC4)ncnc3c2c1,?,?,-47%,13µM*,?,.
Cc1ccc(OCc2n[nH]c(=S)n2N)cc1C,-14%,.,-9%,6%,-3%,.
COc1ccc(NC(=O)CSc2nc3ccccc3c(=O)n2CCCN2CCCCC2)c(OC)c1,10µM*,-6%,0%,21%[9.22 µM],-2%,-8%
CCOC(=O)c1c(C)n(C)c2ccc(O)c(CN3CCN(C)CC3)c12,18µM*,-5%,-17%,2%,-11%,-8%
COc1ccc(S(=O)(=O)NCCc2sc(-c3ccccc3)nc2C)cc1F,.,-5%[46 µM],.,.,.,.
N#Cc1ccc(CN2CCC3(CC2)CCN(C(=O)c2csnn2)CC3)cc1,7%,.,?,.,.,-3%
CCOC(=O)N1CCN(Cc2nc3c(c(=O)[nH]c(=O)n3C)n2Cc2ccccc2C)CC1,?,4%,-32%,7%,2%,-3%
O=C(NCc1ccco1)C1CC2CCC1C2 (centres undefined),-5%,4%,7%,-2%[9.22 µM],0%,16µM*
COc1ccc(OC)c(NC(=O)COCc2cc(-c3ccc(F)cc3)on2)c1,.,7%[46 µM],.,.,.,.
N#C/C(=C\c1cn[nH]c1-c1ccc(Cl)cc1)C(=O)NC1CC1,2%,?,.,-5%,-1%,-6%
O=C(c1ccc(S(=O)(=O)Nc2ccc(F)cc2)cc1)N1CCN(c2ccccn2)CC1,2%,-21%[46 µM],-39%,14µM*,-9%,.
CCN1C(=O)[C@H]2[C@H]3[C@H](O)[C@H](O)C/C(=N/OC/C=C(\C)CCC=C(C)C)[C@@H]3CC[C@@H]2C1=O,7%[13.5 µM],.,?,.,.,.
CCOc1ccc2[nH]c(=O)c(CN(CCO)Cc3nnnn3CCc3ccccc3)cc2c1,?,3%,9%[10 µM],26%,?,-18%
CN1CCCC[C@@H]1CCN1CCCCC1,12%[13.5 µM],.,6%[10 µM],.,.,0%

# High-throughput results from PubChem.
